Source: publication PMC7862700, “An all-to-all approach to the identification of sequence-specific readers for epigenetic DNA modifications on cytosine”

How the values were obtained:
Assay in all cases: DAPPL (digital affinity profiling via proximity ligation, sequencing); 10 mM Tris-HCl pH 7.5, 50 mM NaCl, 1 mM DTT, 4% glycerol, room temperature, 30 min; GST-TFs on glutathione beads, 16-mer random dsDNA library, 0.1% formaldehyde crosslink after washing; high values mean tight binding
Conditions in all cases: protein: recombinant; tags: N-terminal GST; dsDNA, one strand shown
FLI1 = molecular target: T1, FLI1 (Homo sapiens, UniProt Q01543 1-452)
T1 sequence: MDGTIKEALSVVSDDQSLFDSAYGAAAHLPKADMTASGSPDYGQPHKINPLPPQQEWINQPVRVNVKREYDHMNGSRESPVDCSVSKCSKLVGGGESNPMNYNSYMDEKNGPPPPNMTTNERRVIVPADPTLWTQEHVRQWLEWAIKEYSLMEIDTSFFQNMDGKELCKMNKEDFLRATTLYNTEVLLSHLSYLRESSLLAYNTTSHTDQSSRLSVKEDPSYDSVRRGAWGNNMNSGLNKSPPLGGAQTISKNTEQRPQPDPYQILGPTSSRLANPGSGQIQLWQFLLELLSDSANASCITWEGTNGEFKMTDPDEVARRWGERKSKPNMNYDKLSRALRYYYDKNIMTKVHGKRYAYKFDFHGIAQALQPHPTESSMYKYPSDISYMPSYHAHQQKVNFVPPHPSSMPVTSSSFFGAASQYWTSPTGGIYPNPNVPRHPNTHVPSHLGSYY
Procedure, shortened: (§1)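 Each value of binding signal is a hexamer's read frequency for a factor divided by the same hexamer's frequency in the tag-only sample. Barcoded, bead-captured GST fusions of human transcription factors made in yeast were pooled with that sample and incubated with 200 nmole of a random double-stranded 16-mer DNA library in Tris/NaCl/DTT/glycerol buffer at room temperature for 30 min. Washing, 0.1% formaldehyde crosslinking, proximity ligation, PCR and Illumina NextSeq500 sequencing followed.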

ELK1 = molecular target: T2, ELK1 (Homo sapiens, UniProt P19419 1-428)
T2 sequence: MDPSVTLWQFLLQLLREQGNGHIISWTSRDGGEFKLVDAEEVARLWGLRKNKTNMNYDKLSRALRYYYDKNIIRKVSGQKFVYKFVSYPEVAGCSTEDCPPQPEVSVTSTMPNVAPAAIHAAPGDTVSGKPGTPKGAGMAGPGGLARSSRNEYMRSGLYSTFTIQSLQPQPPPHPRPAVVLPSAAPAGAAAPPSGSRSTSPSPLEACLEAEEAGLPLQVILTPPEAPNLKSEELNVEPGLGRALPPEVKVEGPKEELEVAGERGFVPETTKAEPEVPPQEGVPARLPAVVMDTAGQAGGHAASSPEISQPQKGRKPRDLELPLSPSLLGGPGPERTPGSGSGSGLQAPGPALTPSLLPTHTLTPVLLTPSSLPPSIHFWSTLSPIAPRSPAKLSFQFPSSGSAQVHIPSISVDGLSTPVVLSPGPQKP
Procedure, shortened: as §1

ERG = molecular target: T3, ERG (Homo sapiens, UniProt P11308 1-479)
T3 sequence: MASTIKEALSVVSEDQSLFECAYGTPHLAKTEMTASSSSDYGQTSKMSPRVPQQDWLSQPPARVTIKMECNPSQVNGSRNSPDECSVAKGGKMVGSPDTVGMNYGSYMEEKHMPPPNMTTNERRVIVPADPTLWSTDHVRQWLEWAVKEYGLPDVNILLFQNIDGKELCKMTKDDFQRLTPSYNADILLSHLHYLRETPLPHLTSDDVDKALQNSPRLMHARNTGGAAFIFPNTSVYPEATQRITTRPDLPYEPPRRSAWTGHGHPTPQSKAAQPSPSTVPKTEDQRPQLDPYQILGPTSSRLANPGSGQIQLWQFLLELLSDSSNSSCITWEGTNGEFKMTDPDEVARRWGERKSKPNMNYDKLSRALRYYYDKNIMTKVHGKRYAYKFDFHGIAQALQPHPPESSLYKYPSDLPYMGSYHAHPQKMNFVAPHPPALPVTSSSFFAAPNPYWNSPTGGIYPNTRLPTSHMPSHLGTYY
Procedure, shortened: as §1

ELF1 = ELF1 (Homo sapiens, UniProt P32519 1-619)
Procedure, shortened: as §1

EHF = molecular target: T4, EHF (Homo sapiens, UniProt Q9NZC4 1-300)
T4 sequence: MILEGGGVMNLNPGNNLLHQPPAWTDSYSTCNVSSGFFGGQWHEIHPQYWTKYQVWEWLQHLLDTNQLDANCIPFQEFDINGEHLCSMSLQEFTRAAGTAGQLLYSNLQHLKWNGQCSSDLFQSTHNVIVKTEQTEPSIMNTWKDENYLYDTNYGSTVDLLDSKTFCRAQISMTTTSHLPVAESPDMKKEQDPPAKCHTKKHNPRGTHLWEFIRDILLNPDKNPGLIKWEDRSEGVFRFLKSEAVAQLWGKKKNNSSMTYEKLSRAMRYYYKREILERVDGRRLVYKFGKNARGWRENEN
Procedure, shortened: as §1

SPI1 = SPI1 (Homo sapiens, UniProt P17947 1-270)
Procedure, shortened: as §1

SPIB = SPIB (Homo sapiens, UniProt Q01892 1-262)
Procedure, shortened: as §1

ELK3 = molecular target: T5, ELK3 (Homo sapiens, UniProt P41970 1-407)
T5 sequence: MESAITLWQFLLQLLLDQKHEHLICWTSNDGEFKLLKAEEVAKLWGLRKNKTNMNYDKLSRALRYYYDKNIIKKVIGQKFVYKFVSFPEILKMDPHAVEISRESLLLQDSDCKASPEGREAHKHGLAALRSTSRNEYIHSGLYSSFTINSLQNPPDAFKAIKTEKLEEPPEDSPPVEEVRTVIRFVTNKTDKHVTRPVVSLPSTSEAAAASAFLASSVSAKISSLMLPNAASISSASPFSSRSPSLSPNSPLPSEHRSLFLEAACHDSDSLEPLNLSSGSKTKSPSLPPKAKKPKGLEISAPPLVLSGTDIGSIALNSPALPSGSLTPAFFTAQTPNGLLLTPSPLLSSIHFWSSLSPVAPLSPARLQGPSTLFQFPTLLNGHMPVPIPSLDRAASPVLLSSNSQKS
Procedure, shortened: as §1

GABPA = molecular target: T6, GABPA (Homo sapiens, UniProt Q06546 1-454)
T6 sequence: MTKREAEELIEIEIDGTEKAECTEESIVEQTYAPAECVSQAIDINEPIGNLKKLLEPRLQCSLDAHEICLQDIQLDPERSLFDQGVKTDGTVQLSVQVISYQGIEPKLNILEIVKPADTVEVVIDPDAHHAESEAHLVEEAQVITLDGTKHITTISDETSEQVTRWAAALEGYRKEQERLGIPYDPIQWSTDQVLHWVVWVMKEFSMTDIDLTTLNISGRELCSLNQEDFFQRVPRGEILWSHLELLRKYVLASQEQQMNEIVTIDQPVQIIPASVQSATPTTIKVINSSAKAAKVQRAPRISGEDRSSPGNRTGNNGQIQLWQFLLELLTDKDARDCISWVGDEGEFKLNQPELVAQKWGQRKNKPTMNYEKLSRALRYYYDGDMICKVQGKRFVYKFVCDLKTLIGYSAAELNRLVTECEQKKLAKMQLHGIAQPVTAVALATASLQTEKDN
Procedure, shortened: as §1

Sequence of ELF1 (P32519 whole entry): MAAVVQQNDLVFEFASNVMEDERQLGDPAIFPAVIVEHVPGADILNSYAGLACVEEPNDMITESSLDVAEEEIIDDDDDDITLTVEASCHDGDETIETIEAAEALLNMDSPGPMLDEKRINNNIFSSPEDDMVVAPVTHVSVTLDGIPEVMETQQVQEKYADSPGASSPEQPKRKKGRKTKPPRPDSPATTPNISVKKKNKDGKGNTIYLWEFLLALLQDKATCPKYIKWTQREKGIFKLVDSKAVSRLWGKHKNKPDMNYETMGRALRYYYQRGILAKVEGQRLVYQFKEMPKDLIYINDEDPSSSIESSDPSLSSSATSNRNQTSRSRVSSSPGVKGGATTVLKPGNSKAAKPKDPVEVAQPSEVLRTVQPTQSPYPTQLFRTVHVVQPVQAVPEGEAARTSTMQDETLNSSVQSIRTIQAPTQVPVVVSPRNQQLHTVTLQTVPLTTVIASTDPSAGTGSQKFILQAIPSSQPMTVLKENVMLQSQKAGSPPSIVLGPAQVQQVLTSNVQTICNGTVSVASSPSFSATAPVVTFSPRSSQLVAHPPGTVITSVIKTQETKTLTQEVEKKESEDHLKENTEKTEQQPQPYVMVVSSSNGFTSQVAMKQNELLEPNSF
Sequence of SPIB (Q01892 whole entry): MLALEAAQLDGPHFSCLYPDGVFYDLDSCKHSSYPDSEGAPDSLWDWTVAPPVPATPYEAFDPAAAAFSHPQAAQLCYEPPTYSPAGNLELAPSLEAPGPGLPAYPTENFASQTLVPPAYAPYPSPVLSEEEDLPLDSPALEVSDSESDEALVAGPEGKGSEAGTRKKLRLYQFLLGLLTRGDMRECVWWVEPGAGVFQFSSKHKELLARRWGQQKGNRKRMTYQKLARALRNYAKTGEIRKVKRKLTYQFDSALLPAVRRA

Sequence: GGAACA
- binding signal (FLI1): 1.06 fold enrichment (6-mer frequency, TF over GST control)
- binding signal (ELK1): 1.09 fold enrichment (6-mer frequency, TF over GST control)
- binding signal (ERG): 1.16 fold enrichment (6-mer frequency, TF over GST control)
- binding signal (ELF1): 1.02 fold enrichment (6-mer frequency, TF over GST control)
- binding signal (EHF): 1.12 fold enrichment (6-mer frequency, TF over GST control)
- binding signal (SPI1): 1.15 fold enrichment (6-mer frequency, TF over GST control)
- binding signal (SPIB): 1.18 fold enrichment (6-mer frequency, TF over GST control)
- binding signal (ELK3): 1.12 fold enrichment (6-mer frequency, TF over GST control)

Sequence: TACAAG
- binding signal (FLI1): 1.06 fold enrichment (6-mer frequency, TF over GST control)
- binding signal (ELK1): 1.03 fold enrichment (6-mer frequency, TF over GST control)
- binding signal (ERG): 1.04 fold enrichment (6-mer frequency, TF over GST control)
- binding signal (ELF1): 1.06 fold enrichment (6-mer frequency, TF over GST control)
- binding signal (EHF): 1.09 fold enrichment (6-mer frequency, TF over GST control)
- binding signal (ELK3): 1.04 fold enrichment (6-mer frequency, TF over GST control)

Sequence: GTCCAT
- binding signal (FLI1): 1.22 fold enrichment (6-mer frequency, TF over GST control)
- binding signal (ELK1): 1.07 fold enrichment (6-mer frequency, TF over GST control)
- binding signal (ERG): 1.14 fold enrichment (6-mer frequency, TF over GST control)
- binding signal (ELF1): 1.1 fold enrichment (6-mer frequency, TF over GST control)
- binding signal (EHF): 1.13 fold enrichment (6-mer frequency, TF over GST control)
- binding signal (SPI1): 1.08 fold enrichment (6-mer frequency, TF over GST control)
- binding signal (SPIB): 1.07 fold enrichment (6-mer frequency, TF over GST control)
- binding signal (ELK3): 1.2 fold enrichment (6-mer frequency, TF over GST control)

Sequence: CGATGA
- binding signal (FLI1): 1.01 fold enrichment (6-mer frequency, TF over GST control)
- binding signal (ELK1): 1.09 fold enrichment (6-mer frequency, TF over GST control)
- binding signal (GABPA): 1.05 fold enrichment (6-mer frequency, TF over GST control)
- binding signal (ELF1): 1.11 fold enrichment (6-mer frequency, TF over GST control)
- binding signal (EHF): 1.08 fold enrichment (6-mer frequency, TF over GST control)
- binding signal (SPI1): 1.06 fold enrichment (6-mer frequency, TF over GST control)
- binding signal (SPIB): 1.01 fold enrichment (6-mer frequency, TF over GST control)
- binding signal (ELK3): 1.09 fold enrichment (6-mer frequency, TF over GST control)

Sequence: TCACAG
- binding signal (FLI1): 1.09 fold enrichment (6-mer frequency, TF over GST control)
- binding signal (ELK1): 1.15 fold enrichment (6-mer frequency, TF over GST control)
- binding signal (GABPA): 1.1 fold enrichment (6-mer frequency, TF over GST control)
- binding signal (ELF1): 1.06 fold enrichment (6-mer frequency, TF over GST control)
- binding signal (EHF): 1.02 fold enrichment (6-mer frequency, TF over GST control)
- binding signal (SPIB): 1.09 fold enrichment (6-mer frequency, TF over GST control)
- binding signal (ELK3): 1.01 fold enrichment (6-mer frequency, TF over GST control)

Sequence: TGATCA
- binding signal (FLI1): 1.04 fold enrichment (6-mer frequency, TF over GST control)
- binding signal (ELK1): 1.05 fold enrichment (6-mer frequency, TF over GST control)
- binding signal (GABPA): 1.03 fold enrichment (6-mer frequency, TF over GST control)
- binding signal (ELF1): 1.07 fold enrichment (6-mer frequency, TF over GST control)
- binding signal (EHF): 1.08 fold enrichment (6-mer frequency, TF over GST control)
- binding signal (SPI1): 1.02 fold enrichment (6-mer frequency, TF over GST control)
- binding signal (ELK3): 1.18 fold enrichment (6-mer frequency, TF over GST control)

Sequence: AGATGA
- binding signal (FLI1): 1.06 fold enrichment (6-mer frequency, TF over GST control)
- binding signal (ELK1): 1.13 fold enrichment (6-mer frequency, TF over GST control)
- binding signal (ERG): 1.11 fold enrichment (6-mer frequency, TF over GST control)
- binding signal (ELF1): 1.14 fold enrichment (6-mer frequency, TF over GST control)
- binding signal (EHF): 1.06 fold enrichment (6-mer frequency, TF over GST control)
- binding signal (SPI1): 1.07 fold enrichment (6-mer frequency, TF over GST control)
- binding signal (SPIB): 1.03 fold enrichment (6-mer frequency, TF over GST control)
- binding signal (ELK3): 1.14 fold enrichment (6-mer frequency, TF over GST control)

Sequence: CAAATC
- binding signal (FLI1): 1.06 fold enrichment (6-mer frequency, TF over GST control)
- binding signal (ELK1): 1.08 fold enrichment (6-mer frequency, TF over GST control)
- binding signal (ERG): 1.14 fold enrichment (6-mer frequency, TF over GST control)
- binding signal (ELF1): 1.16 fold enrichment (6-mer frequency, TF over GST control)
- binding signal (EHF): 1.12 fold enrichment (6-mer frequency, TF over GST control)
- binding signal (SPI1): 1.04 fold enrichment (6-mer frequency, TF over GST control)
- binding signal (SPIB): 1.11 fold enrichment (6-mer frequency, TF over GST control)
- binding signal (ELK3): 1.01 fold enrichment (6-mer frequency, TF over GST control)
